Reference: PubChem BioAssay (EPA / NIEHS)
Results filed as inconclusive are left out. The source made the active and inactive calls. Rule for the calls, unless noted: active = hit-call score of the fitted dose curve at least 0.9, where 1 is the maximum; inconclusive = response in the unintended direction; inactive = score below 0.9.

Legend:
[1] = TOX21_p53_BLA_p2_viability: Viability Assessment in the Tox21 HCT-116 p53 Agonism Beta-lactamase Assay, Phase 2 (AID 2283591);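 note: compound exposure lasted 16 h at 37 °C; actives lower the ATP signal meaning cytotoxicity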
How it was run: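 HCT116 p53-bla cells, 4000/well, dosed after 5 h plating (217-fold dilution of DMSO stocks) and incubated 16 h at 37C. Viability taken as cellular ATP by CellTiter-Glo luminescence after 30 min RT; signal loss marks cytotoxicity.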

[2] = target: Cellular tumor antigen p53 (Homo sapiens) (UniProt P04637); assay: TOX21_p53_BLA_p2_ratio: Tox21 HCT-116 p53 Agonism Beta-lactamase Assay, Ratio, Phase 2 (AID 2283592)
Cellular tumor antigen p53 (Homo sapiens), sequence (P04637 whole entry, looked up): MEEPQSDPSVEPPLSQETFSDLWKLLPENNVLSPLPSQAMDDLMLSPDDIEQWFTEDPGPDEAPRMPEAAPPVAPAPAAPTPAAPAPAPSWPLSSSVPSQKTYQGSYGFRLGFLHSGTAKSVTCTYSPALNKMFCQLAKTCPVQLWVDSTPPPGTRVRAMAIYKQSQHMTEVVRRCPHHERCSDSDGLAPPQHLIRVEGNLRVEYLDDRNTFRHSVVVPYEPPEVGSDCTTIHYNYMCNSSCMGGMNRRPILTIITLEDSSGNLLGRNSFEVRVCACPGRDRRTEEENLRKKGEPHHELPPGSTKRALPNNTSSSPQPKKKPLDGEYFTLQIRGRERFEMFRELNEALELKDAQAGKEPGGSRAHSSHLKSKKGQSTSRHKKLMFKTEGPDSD
How it was run: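 Human colon HCT116 cells with an inducible p53 beta-lactamase reporter are exposed to test chemicals for 16 h at 37C. Reporter induction is read as the 460/530 nm emission ratio after CCF4-AM loading, normalized to DMSO.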

[3] = TOX21_p53_BLA_p3_viability: Viability Assessment in the Tox21 HCT-116 p53 Agonism Beta-lactamase Assay, Phase 3 (AID 2283593);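 note: cells exposed to compound for 16 h before reading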
How it was run: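 HCT116 cells, 4000/well, dosed 5 h after plating by pin transfer (217-fold dilution from DMSO stock) and incubated 16 h at 37C, 5% CO2. Viability read as ATP luminescence with CellTiter-Glo after 30 min at room temperature.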

[4] = target: Cellular tumor antigen p53 (Homo sapiens) (UniProt P04637); assay: TOX21_p53_BLA_p3_ratio: Tox21 HCT-116 p53 Agonism Beta-lactamase Assay, Ratio, Phase 3 (AID 2283596)
How it was run: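 HCT116 p53-bla cells (4000/well) given compound in DMSO (217-fold dilution) after 5 h, incubated 16 h at 37C. CCF4-AM substrate 2 h at room temperature; 460/530 nm emission ratio, gain fitted against DMSO.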

[5] = TOX21_p53_BLA_p4_viability: Viability Assessment in the Tox21 HCT-116 p53 Agonism Beta-lactamase Assay, Phase 4 (AID 2283597);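 note: hits lower the luminescence signal meaning cytotoxicity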
How it was run: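 Luminescent ATP readout (CellTiter-Glo, 30 min, room temperature) in the same wells as the p53 bla ratio. HCT116 cells were treated for 16 h at 37C with DMSO-dissolved compounds.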

[6] = target: Cellular tumor antigen p53 (Homo sapiens) (UniProt P04637); assay: TOX21_p53_BLA_p5_ratio: Tox21 HCT-116 p53 Agonism Beta-lactamase Assay, Ratio, Phase 5 (AID 2283599)
How it was run: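 HCT-116 p53-bla cells (4000/well) plated 5 h, dosed with compound (217-fold DMSO dilution) for 16 h at 37 C; CCF4-AM substrate 2 h at room temperature. Activity is the 460/530 nm emission ratio (405 nm excitation), fitted in gain-of-signal direction versus DMSO.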

[7] = TOX21_p53_BLA_p5_viability: Viability Assessment in the Tox21 HCT-116 p53 Agonism Beta-lactamase Assay, Phase 5 (AID 2283600)
How it was run: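 Seeded cells (4000/well) settle 5 h before compound addition. Plates then incubate 16 h at 37C, receive FRET substrate for 2 h, and finally CellTiter-Glo, with luminescence measured after a 30 min room-temperature incubation.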

[8] = ACEA_ER_AUC_viability: ACEA Biosciences xCELLigence Real-Time Cell Analysis on Estrogen Receptor Agonism for Viability (AID 2283782);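 note: continuous compound exposure with impedance area under curve over 80 h; hit means loss of impedance signal meaning reduced cell growth or viability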
How it was run: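 T47D cells preconditioned in phenol red-free RPMI with charcoal-stripped FBS, then dosed with 8-point 1:4 series from 100 uM (up to 0.5% DMSO). Impedance monitored up to ~80 h; area-under-curve loss versus DMSO taken as viability.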

[9] = target: Thyroid hormone receptor alpha (Rattus norvegicus) + Thyroid hormone receptor beta (Rattus norvegicus) (UniProt P18113+P63059); assay: TOX21_TR_LUC_GH3_Agonist_Followup: Tox21 GH3 Thyroid Hormone Receptor Agonism Luciferase Follow-Up Assay (AID 2283939)
Thyroid hormone receptor alpha (Rattus norvegicus) + Thyroid hormone receptor beta (Rattus norvegicus), sequence (P63059 whole entry, looked up): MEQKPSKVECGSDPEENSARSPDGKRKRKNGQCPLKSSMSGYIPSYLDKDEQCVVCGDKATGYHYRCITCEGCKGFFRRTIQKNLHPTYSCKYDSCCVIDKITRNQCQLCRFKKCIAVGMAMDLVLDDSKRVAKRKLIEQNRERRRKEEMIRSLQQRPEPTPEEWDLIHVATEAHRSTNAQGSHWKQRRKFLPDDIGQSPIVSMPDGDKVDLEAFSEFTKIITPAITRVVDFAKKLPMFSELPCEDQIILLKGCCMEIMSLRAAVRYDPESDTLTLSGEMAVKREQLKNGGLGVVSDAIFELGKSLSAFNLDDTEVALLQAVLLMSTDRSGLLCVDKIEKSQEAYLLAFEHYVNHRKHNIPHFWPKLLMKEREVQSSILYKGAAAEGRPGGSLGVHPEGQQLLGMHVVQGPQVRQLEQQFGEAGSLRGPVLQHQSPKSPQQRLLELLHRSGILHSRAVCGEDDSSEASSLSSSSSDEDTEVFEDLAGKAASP
Thyroid hormone receptor alpha (Rattus norvegicus) + Thyroid hormone receptor beta (Rattus norvegicus), sequence (P18113 whole entry, looked up): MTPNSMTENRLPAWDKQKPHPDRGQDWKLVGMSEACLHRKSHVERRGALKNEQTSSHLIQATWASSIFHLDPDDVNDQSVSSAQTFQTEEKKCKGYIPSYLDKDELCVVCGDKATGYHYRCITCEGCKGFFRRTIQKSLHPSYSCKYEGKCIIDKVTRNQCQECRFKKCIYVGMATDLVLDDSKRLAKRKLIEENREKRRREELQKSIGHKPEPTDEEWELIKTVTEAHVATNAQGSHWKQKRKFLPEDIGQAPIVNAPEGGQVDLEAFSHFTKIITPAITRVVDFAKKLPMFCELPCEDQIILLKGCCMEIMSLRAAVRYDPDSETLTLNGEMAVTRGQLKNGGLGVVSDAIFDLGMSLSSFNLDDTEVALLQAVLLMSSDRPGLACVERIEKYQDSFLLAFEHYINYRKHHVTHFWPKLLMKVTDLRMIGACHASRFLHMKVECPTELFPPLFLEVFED
How it was run: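 Rat GH3 cells (1,500/well) in serum-free assay medium, treated with 15-point series, 92 uM to 5 nM final, for 24 h at 37C. Luciferase via ONE-Glo luminescence; gain of signal fitted against DMSO, T3 positive control.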

THRA (gene 7067) = THRA (gene 7067) (UniProt P10827); assay: TOX21_TRA_COA_Agonist_Followup_ratio: Tox21 Thyroid Hormone Receptor alpha Agonism through Coactivator Recruitment Follow-Up Assay, Ratio (AID 2283948; active = hit-call score of the fitted dose curve at least 0.9, where 1 is the maximum; inactive = score below 0.9)
THRA (gene 7067), sequence (P10827 whole entry, looked up, the tested form may be a part): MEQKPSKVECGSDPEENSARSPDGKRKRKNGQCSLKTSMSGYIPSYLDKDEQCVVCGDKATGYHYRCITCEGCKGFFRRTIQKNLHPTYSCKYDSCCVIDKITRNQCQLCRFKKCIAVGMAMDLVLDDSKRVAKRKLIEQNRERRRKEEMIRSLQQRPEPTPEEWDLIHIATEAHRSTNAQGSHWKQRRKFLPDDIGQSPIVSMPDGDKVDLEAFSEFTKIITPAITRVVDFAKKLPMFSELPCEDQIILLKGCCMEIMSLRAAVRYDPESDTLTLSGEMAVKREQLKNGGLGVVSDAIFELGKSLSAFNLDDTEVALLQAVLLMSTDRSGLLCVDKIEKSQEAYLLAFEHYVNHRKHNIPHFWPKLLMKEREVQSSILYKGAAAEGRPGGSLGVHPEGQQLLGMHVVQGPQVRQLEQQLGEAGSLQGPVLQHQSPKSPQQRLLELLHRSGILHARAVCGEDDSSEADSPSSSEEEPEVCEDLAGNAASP
How it was run: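 Agonist-mode biochemical TR-FRET with TRα LBD and SRC-2 coactivator peptide; activity expressed as percent of T3 response over DMSO baseline.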

THRB (gene 7068) [10] = target: THRB (gene 7068) (UniProt P10828); assay: TOX21_TRB_BLA_Agonist_Followup_ratio: Tox21 Thyroid Hormone Receptor beta Agonism Beta-lactamase (BLA) Follow-Up Assay, Ratio (AID 2283954)
THRB (gene 7068), sequence (P10828 whole entry, looked up, the tested form may be a part): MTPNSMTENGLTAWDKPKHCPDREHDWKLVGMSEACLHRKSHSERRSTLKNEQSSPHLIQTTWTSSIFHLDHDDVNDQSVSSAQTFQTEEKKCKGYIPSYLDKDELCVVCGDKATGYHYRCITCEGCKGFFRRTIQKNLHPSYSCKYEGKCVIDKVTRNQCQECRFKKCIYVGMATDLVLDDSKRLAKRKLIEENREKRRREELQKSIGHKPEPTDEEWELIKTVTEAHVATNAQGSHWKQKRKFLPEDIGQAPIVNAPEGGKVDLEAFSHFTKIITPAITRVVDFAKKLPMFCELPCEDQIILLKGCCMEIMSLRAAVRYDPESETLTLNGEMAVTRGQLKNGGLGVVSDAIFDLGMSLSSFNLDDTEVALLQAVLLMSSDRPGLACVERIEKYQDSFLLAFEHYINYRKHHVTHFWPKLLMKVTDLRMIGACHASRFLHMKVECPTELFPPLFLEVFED
How it was run: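 Human TRβ LBD–GAL4 DBD fusion in GeneBLAzer UAS-bla HEK293T cells; 11 concentrations in triplicate, 18 h at 37°C/5% CO2, T3 as agonist control. CCF4-AM substrate 2 h at room temperature; 460:530 nm ratio fitted for gain of signal versus DMSO.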

[11] = TOX21_TRB_BLA_Agonist_Followup_viability: Viability Assessment in the Tox21 Thyroid Hormone Receptor beta Agonism Beta-lactamase (BLA) Follow-Up Assay (AID 2283956)
How it was run: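 TRb-bla HEK293T cells (GAL4-DBD/human TRb LBD) in 2% charcoal-stripped FBS medium were exposed 18 h at 37C to 11 concentrations in triplicate. CellTiter-Glo ATP luminescence was read after 30 min at room temperature, with bidirectional fitting against DMSO.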

THRB (gene 7068) [12] = target: THRB (gene 7068) (UniProt P10828); assay: TOX21_TRB_COA_Agonist_Followup_ratio: Tox21 Thyroid Hormone Receptor beta Agonism through Coactivator Recruitment Follow-Up Assay, Ratio (AID 2283963; active = hit-call score of the fitted dose curve at least 0.9, where 1 is the maximum; inactive = score below 0.9)
How it was run: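 Cell-free TR-FRET coactivator recruitment: GST-tagged TRβ LBD (5.0 nM) with 0.10% BSA incubated with compound, then fluorescein-SRC-2 peptide (200 nM) and Tb-anti-GST antibody (2 nM) added. 520:495 nm ratio normalized to DMSO (0%) and T3 (100%).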

[13] = target: Retinoic acid receptor RXR-alpha (Homo sapiens) (UniProt P19793); assay: TOX21_TR_RXR_BLA_Agonist_Followup_ratio: Tox21 Thyroid Hormone Receptor beta Retinoid X Receptor alpha (RXRa) Agonism Beta-lactamase (BLA) Follow-Up Assay, Ratio (AID 2283968)
Retinoic acid receptor RXR-alpha (Homo sapiens), sequence (P19793 whole entry, looked up): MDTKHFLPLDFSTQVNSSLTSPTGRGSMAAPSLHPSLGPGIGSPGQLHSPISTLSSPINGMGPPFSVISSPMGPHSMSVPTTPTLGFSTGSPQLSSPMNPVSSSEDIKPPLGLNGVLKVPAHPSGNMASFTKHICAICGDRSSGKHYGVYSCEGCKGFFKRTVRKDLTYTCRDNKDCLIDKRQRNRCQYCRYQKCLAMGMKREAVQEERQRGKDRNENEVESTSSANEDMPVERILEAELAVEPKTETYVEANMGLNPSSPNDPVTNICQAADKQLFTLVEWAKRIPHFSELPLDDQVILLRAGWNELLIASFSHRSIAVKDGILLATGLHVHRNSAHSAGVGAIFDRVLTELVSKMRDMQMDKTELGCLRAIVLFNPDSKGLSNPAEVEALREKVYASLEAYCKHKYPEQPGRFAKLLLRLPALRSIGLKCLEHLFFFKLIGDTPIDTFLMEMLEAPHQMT
How it was run: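 HEK293T RXRa-bla, qHTS; cpd 11-pt conc. in triplicate, 16 h 37C/5% CO2; CCF4-AM 2 h RT; ratio 460:530 nm; agonist direction vs DMSO; 9-cis retinoic acid as positive control.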

[14] = TOX21_TR_RXR_BLA_Agonist_Followup_viability: Viability Assessment in the Tox21 Thyroid Hormone Receptor beta Retinoid X Receptor alpha (RXRa) Agonism Beta-lactamase (BLA) Follow-Up Assay (AID 2283970)
How it was run: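 Cells: HEK293T RXRa-UAS-bla, 2,500/well; medium phenol red-free DMEM + 2% charcoal-stripped FBS; 16h, 37C/5% CO2; qHTS concentration series. Read: CellTiter-Glo luminescence (ATP); bidirectional fit, DMSO = baseline.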

[15] = CCTE_Harrill_HTTr_Viability_MCF7: CCTE's 6-hour Cell Viability Assessment for the High-Throughput Transcriptomics (HTTr) Platform, in MCF-7 cells cultured in DMEM + 10% fetal bovine serum, Harrill Lab (AID 2284010; active = hit-call score of the fitted dose curve at least 0.9, where 1 is the maximum; inactive = score below 0.9)
How it was run: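 Cells were dosed with chemicals in an eight-point dilution series, imaged 6 hours later for propidium iodide uptake, and the endpoint was analyzed by bidirectional fitting against DMSO as negative control.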

[16] = CCTE_Harrill_HTTr_Apoptosis_MCF7: CCTE's 6-hour Apoptosis Assessment for the High-Throughput Transcriptomics (HTTr) Platform, in MCF-7 cells cultured in DMEM + 10% fetal bovine serum, Harrill Lab (AID 2284011; active = hit-call score of the fitted dose curve at least 0.9, where 1 is the maximum; inactive = score below 0.9)
How it was run: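 Apoptosis in MCF-7 cells grown in DMEM with 10% fetal bovine serum was scored after a six hour exposure by high content imaging of caspase-3/7 activation (CellEvent Caspase 3/7 Green), with DMSO serving as negative control and baseline.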

[17] = CCTE_Harrill_HTTr_CellCount_MCF7: CCTE's Cell Proliferation Assessment for the High-Throughput Transcriptomics (HTTr) Platform, Harrill Lab (AID 2284012);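 note: count of Hoechst-stained nuclei per well by high-content imaging in MCF-7 cells; cells exposed to compound for six hours; intended direction is loss of nuclei count meaning fewer cells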
How it was run: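 Chemicals in eight-point dilution series are added to MCF-7 cells for six hours, nuclei are stained with Hoechst and imaged, and per-well nuclei counts are fitted in both directions relative to DMSO controls.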

Measured: outcome

CNC(=O)ON=C(CSC)C(C)(C)C
inactive: [1] | [2] | [3] | [4] | [5] | [6] | [7] | [8] | [9] | THRA (gene 7067) | THRB (gene 7068) [10] | [11] | THRB (gene 7068) [12] | [13] | [14] | [15] | [16] | [17]
